# Rows were chosen to be rich in hits. Some 7.3% of all compounds tested hit in one or more screens of this group.
# Luc counter – Counterscreen for Luciferase (Kinase-Glo TM) Inhibition | AID 1379, 2008 | 0.28% of 200,000 active | Kinase-Glo luciferase, ATP luminescence, 8 min | Potency, µM (titrated, usually from 38.3 µM), without a hit: at the top dose activity change, negative = inhibition, usual class: inhibitors; note: % is set by controls: 0 for no effect and ±100 for the full control effect; nearly all actives have a fitted effect of over 60% in size
#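 Light output from Kinase-Glo luciferase with luciferin and 10 uM ATP in 50 mM imidazole pH 7.2, KCl, MgCl2, Tween 20, BSA; compound pin-delivered, 8-min ambient incubation, then luminescence read.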
# ELG1 genotox – qHTS screen for small molecules that induce genotoxicity in human embryonic kidney (HEK293T) cells expressing luciferase-tagged ELG1. HEK293T ELG1-luciferase reporter, luminescence, 16 h. Potency, µM (series often up to 46 µM), without a hit: at the top dose activity change, positive = activation, actives largely listed as activators. 1.3% of 330,000 active. AID 504466, 2011; note: % of control where 0% means no effect; nearly all actives have a fitted effect of over 60% in size
#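 Genotoxic stress is detected as increased luminescence from luciferase-tagged ELG1 in HEK293T cells, measured with ONE-Glo after a 16 hr treatment at 37 °C.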
# SMN2 splice up – qHTS Assay for Enhancers of SMN2 Splice Variant Expression; HEK293 SMN2-luciferase splicing reporter, luminescence, 30-36 h; Potency, µM (doses to about 46.1 µM), for inactives: top-dose activity change, positive = activation, actives largely listed as activators; 2.8% of 210,000 active; note: % of control where 0% means no effect; nearly all actives have a fitted effect of over 55% in size
#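 HEK293 cells carry an SMN2 […]–luciferase reporter in which exon 7 inclusion puts luciferase in frame. Cells were plated 10-12 h before compound addition, then incubated 30-36 h at 37C. ONE-Glo luminescence was read; sodium butyrate at 4.5 mM final served as control.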
# NPC1 promoter act – qHTS Assay for NPC1 Promoter Activators; Huh7 NPC1 promoter luciferase reporter, 24 h; Potency, µM (titrated, usually from 9.22 µM), for inactives: at the highest dose activation, actives largely listed as activators; 2.4% of 320,000 active; note: % of control where 0% means no effect; nearly all actives have a fitted effect of over 60% in size
#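 Compounds in DMSO were transferred onto Huh7 NPC1-luciferase reporter cells pre-incubated 2 h; after 24 h at 37 °C, Amplite reagent was dispensed and luminescence recorded 10 min later.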
# FLuc counter – qHTS profiling assay for firefly luciferase inhibitor/activator using purifed enzyme and Km concentrations of substrates (counterscreen for miR-21 project). Potency, µM (series often up to 57.5 µM), inactives show top-dose activity change, negative = inhibition, most hits filed as inhibitors. purified FLuc, Km substrates, luminescence inhibition. Luciferin 4-monooxygenase (Photinus pyralis), P08659. 6.9% of 360,000 active;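 note: plate controls were vehicle for no effect and reference inhibitor for full effect; nearly all actives have a fitted effect of over 55% in size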
# Target sequence (P08659 whole entry, looked up): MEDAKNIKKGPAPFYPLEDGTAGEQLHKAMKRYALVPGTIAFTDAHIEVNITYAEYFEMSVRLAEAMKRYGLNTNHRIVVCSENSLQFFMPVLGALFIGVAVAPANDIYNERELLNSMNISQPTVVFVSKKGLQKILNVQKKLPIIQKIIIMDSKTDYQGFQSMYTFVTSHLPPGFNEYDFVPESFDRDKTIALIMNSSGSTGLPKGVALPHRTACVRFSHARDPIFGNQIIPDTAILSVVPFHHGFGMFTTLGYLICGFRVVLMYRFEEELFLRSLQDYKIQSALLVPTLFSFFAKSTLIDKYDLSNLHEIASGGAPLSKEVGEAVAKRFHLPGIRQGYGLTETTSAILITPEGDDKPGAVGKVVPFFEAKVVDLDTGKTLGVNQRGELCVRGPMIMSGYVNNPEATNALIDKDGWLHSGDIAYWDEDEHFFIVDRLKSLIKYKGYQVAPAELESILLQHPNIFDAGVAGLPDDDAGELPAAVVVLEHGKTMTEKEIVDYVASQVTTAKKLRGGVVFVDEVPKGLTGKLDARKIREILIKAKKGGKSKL
#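 Purified P. pyralis luciferase (10nM final) with 10uM D-luciferin and 10uM ATP (Km levels) in 50mM Tris acetate pH 7.5, 10mM Mg acetate, 0.01% Tween-20, 0.05% BSA; qHTS 6-point titration, ~60 µM downward; luminescence read.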
# Rab9 promoter act – qHTS Assay for Rab9 Promoter Activators; Huh7 Rab9 promoter-luciferase reporter, luminescence, 24 h; Potency, µM (series often up to 9.22 µM), for inactives: at the top dose activation, negative = inhibition, actives largely listed as activators; 2.8% of 320,000 active; note: % of control where 0% means no effect; nearly all actives have a fitted effect of over 60% in size
#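 Luciferase signal after 10 min detection reagent at ambient indicates Rab9 promoter upregulation; stably transfected Huh7 cells were treated 24 h with compound in DMSO at 37 °C, 5% CO2.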
# Numbers without * were called inactive; ? = inconclusive; . = not tested or not shown; [ ] = remark or other dose. Calls come from the whole dose curve; as a rule, active = well fitted curve in the direction sought with a large enough effect; inconclusive = small, poorly fitted or top-dose-only effect, or another doubt; inactive = no such curve, though single readings can be large; an effect the other way counts as inactive or inconclusive. Potency is the fitted concentration of half-maximal effect.
SMILES,Luc counter,ELG1 genotox,SMN2 splice up,NPC1 promoter act,FLuc counter,Rab9 promoter act
Cc1occc1C(=O)N/N=C/c1ccc(N(C)C)cc1,.,?,.,0.32µM*,1.2µM*,0.11µM*
COc1ccc(NC(=O)c2oc3ccccc3c2NC(=O)Cc2cccs2)c(OC)c1,.,.,11%,.,0%,.
O=C(OC1CCc2ccccc2C1=O)c1ccccc1O (configuration not stated),-12%,-32%,5%,-4%,12µM*,-5%
CC1CN(c2ncnc3c2cnn3-c2ccc(Cl)cc2)CC(C)O1 (configuration not stated),0%,2.1µM*,?,1.1µM*,3µM*,1µM*
COc1ccc(C(C)(C)C)cc1NC(=O)c1ccc2ncsc2c1,.,21%,.,23%,?,27%
O=C(CSc1nnc(NC(=O)c2ccc(F)cc2F)s1)NC1CCCC1,.,?,.,?,4.3µM*,?
O=C(NC1=NCCS1)c1cc(-c2cccc(Br)c2)nc2ccccc12,-2%,-4%,-38%,2%,11µM*,-1%
COc1cc(/C=N/N=C2/NC(=O)C(Cc3ccc(F)cc3)S2)ccc1O (configuration not stated),-7%,?,31%,17%,2.7µM*,25%
Cc1ccc(C(=O)Nc2cccc(C(=O)O)c2)cc1S(=O)(=O)N1CCCCC1,-12%,?,11µM*,0.79µM*,0.34µM*,0.4µM*
O=C(NCc1ccco1)c1ccccc1-c1nc(-c2ccccc2)no1,-3%,6%,7%,1%,27µM*,0%
COc1ccc(-c2csc(N)n2)cc1,-3%,?,14µM*,?,15µM*,?
CCOc1ccccc1NC(=O)c1cccc(S(=O)(=O)N(Cc2ccccc2)c2ccccc2OC)c1,-1%,-2%,-17%,-9%,6%,-3%
Cc1ccc(CNC(=O)CCC(=O)c2cccs2)cc1,-3%,0%,-20%,-1%,-20%,1%
O=C(Cc1cccs1)Nc1nc(-c2ccccc2)cs1,-4%,10%,-31%,13%,15µM*,1%
NC1=NC(=Nc2ccc(Br)cc2)c2ccccc21,-4%,?,-3%,-5%,8.5µM*,-11%
Cc1cc(C)n2c(Nc3ccccc3)c(-c3ccccc3)nc2n1,.,.,-1%,.,-10%,.
Clc1ccccc1CSc1ncn(-c2ccccc2)n1,-3%,?,22µM*,3.5µM*,7.6µM*,?
CCOc1ccc(C(=O)c2cn(CC(=O)Nc3ccc(C)c(C)c3)c3ccc(OCC)cc3c2=O)cc1,.,.,4%,.,-1%,.
Cc1ccc(C(=O)Nc2ccc(S(=O)(=O)Nc3cnc4ccccc4n3)cc2)cc1,.,14%,.,0%,27µM*,5%
CCCC(=O)Nc1ccc(NC(=O)c2cccc(OC)c2)nc1,-21%,12%,?,?,12µM*,3.2µM*
COc1ccc(-n2ncc3c(NC4CCCC4)ncnc32)cc1,.,.,.,.,1.3µM*,.
O=C(Nc1ccc2c(c1)CCC2)c1cc(F)cc(F)c1,.,?,.,2.5µM*,3µM*,1.4µM*
Cc1[nH]c2ccccc2c1/C=N/Nc1ccc([N+](=O)[O-])cc1,.,-1%,.,0%,?,0%
CC(=O)c1ccc(NC(=O)c2c3c(nc4ccccc24)C(=O)N(C2CCCCC2)C3)cc1,.,.,.,.,-6%,.
Cc1ccc(N(CC(=O)Nc2ccc3c(c2)OCCO3)S(C)(=O)=O)cc1,3%,13%,.,?,19µM*,?
SMILES,Luc counter,ELG1 genotox,SMN2 splice up,NPC1 promoter act,FLuc counter,Rab9 promoter act
Cc1ccc(NS(=O)(=O)c2cccc(C(=O)N/N=C/c3c(C)nn(-c4ccccc4)c3N3CCCC3)c2)c(C)c1,-1%,-7%,-17%[1.84 µM],-4%,5%,-3%
COc1ccc(-c2cn3c(n2)sc2cc(C(=O)Nc4cc(Cl)ccc4C)ccc23)cc1,.,.,.,.,3%,.
COc1ccc(-c2cc3ccccc3cn2)cc1,.,2.6µM*,.,0.63µM*,0.85µM*,0.63µM*
CCN(CC)CCOC(=O)c1ccc(NC(=O)c2cn(-c3ccccc3)nc2-c2cccs2)cc1,-4%,?,-100%,9%,6µM*,19%
COc1ccc(Cl)cc1NC(=O)Cn1cc(S(=O)(=O)Cc2cccc(Cl)c2)c2ccccc21,.,.,.,.,6%,.
COC(=O)c1cccc(NC(=O)C2COc3ccccc3O2)c1 (configuration not stated),0%,18µM*,9%,?,17µM*,?
CCCc1cc(NCC2CCCO2)n2c(nc3ccccc32)c1C#N (configuration not stated),14%,-15%,-5%,-6%,17µM*,-6%
Nc1nc(Nc2cccc(F)c2)nc2ccccc12,-16%,?,?,1.3µM*,5.4µM*,2.2µM*
Fc1ccc(-c2nc3n(n2)Cc2ccccc2-3)cc1,11µM*,0.41µM*,2.8µM*,?,0.6µM*,?
COCCCN=C1NN=C(c2cc(C)n(Cc3ccco3)c2C)CS1,0%,3.3µM*,?,6.3µM*,2.7µM*,10%
C=C1c2ccccc2O[C@H](C(=O)OCC)C1OC (mixture of isomers),-3%[39.9 µM],.,.,.,.,.
COc1ccc(-c2nc3cc(NC(=O)COc4ccc(C)c(C)c4)ccc3o2)cc1,.,.,.,.,6%,.
COc1ccc([C@H]2Cc3cccc(O)c3C(=O)O2)cc1O,.,10%,.,27%,-25%,19%
CCOc1ccc(/C=N/Nc2cc(C)nc(N3CCOCC3)n2)cc1,.,3%,.,23%,1.3µM*,19%
Nc1c(S(N)(=O)=O)cc(S(N)(=O)=O)cc1S(N)(=O)=O,-2%[7.66 µM],.,-15%[9.22 µM],.,.,.
Cc1ccccc1C(=O)Nc1nnc2n1CCS2,.,.,.,.,-4%,.
Cc1oc(/N=C/c2ccc(O)cc2O)c(C#N)c1C,-5%,7%,-8%,-3%,17µM*,2%
Cc1cccc(C(=O)Nc2nnc(S(=O)(=O)N3c4ccccc4CC3C)s2)c1 (configuration not stated),.,.,.,.,-10%,.
COc1ccc(/C=N/NC(=O)c2nc(-c3ccccc3)cc(-c3ccccc3)n2)cc1O,1%,-10%,-42%,-2%,1.5µM*,-2%
O=C(CCN1C(=O)NC2(CCCC2)C1=O)Nc1ccc(-c2nc3ccccc3s2)cc1,.,?,.,0.89µM*,.,0.45µM*
CCOc1ccc(NC(=O)Nc2cccc(C)n2)cc1,.,16%,28%,3.5µM*,?,2.5µM*
CCc1ccc(CNC(=O)CN2C(=O)c3cccnc3Oc3ccc(C)cc32)cc1,.,.,.,.,-11%,.
CN(C)c1ccc(C(=O)OCC(=O)N2CCOCC2)cc1,-5%,7%,29%,2%,-3%,22%
COc1ccc(N=C(NN)c2ccc3ccccc3n2)cc1,-1%,?,-1%,17%,6.7µM*,22%

# Bioassay records deposited in PubChem BioAssay by National Center for Advancing Translational Sciences (NCATS).
